# Assay outcomes (PubChem BioAssay)
# D3 ag = D3 dopamine receptor (human) agonism; P35462; D3R DiscoveRx beta-arrestin cells, luminescence, 90 min; max activation, %; actives 0.58% (n = 410,000); AID 652048; in the data active = max activation above about 30%; also: 0% is about no effect
# Target sequence (P35462 whole entry, looked up): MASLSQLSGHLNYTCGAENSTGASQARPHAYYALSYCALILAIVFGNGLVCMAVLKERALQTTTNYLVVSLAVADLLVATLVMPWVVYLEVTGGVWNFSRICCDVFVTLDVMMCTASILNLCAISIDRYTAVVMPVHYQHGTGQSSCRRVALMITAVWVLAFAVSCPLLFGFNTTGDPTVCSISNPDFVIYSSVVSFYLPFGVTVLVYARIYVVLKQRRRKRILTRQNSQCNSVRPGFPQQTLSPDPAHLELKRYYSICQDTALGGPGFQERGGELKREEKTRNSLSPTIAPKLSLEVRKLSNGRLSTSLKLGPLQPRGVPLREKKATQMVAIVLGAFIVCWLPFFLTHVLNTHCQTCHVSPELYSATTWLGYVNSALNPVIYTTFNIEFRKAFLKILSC
#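 Cells at 1500/well, incubated overnight, then treated with pinned compounds (dopamine as control) for 90 min at 37 degrees C. DiscoveRx reagent added for 30 - 60 minutes at room temperature; luminescence read.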
# HepG2 viability = HepG2 cytotoxicity, counter-screen for TGF-b inhibitors. HepG2 CAGA-GFP viability, ATP luminescence, 18 h. Potency, µM (doses to about 46.1 µM), for inactives: at the highest dose activity change, negative = cytotoxicity, actives largely listed as cytotoxic. actives 0.76% (n = 410,000). AID 588856; also: potency is read from the fitted curve at half-maximal effect
#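 CellTiter-Glo luminescence gave cytotoxicity after 18 hours at 37 degrees C. The cells were HepG2 CAGA-GFP in 1% FBS DMEM, stimulated with 500 pg/mL TGF-beta after compound addition. %Activity was normalised to no-cell wells (complete cell-killing) and DMSO (no toxicity), and curves were fitted and classified.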
# DRD3 antagonist = D3 dopamine receptor (human) antagonism; actives 2.5% (n = 360,000); P35462; max response, negative = inhibition, %; AID 652054; D3R cells, DiscoveRx beta-arrestin luminescence, antagonist mode; hits give low values; in the data active = max response below about -50%; inconclusive = no clear call, values can overlap the other calls; also: % is scaled to controls: 0 for no effect and ±100 for the full control effect
#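 Cells expressing the human receptor were seeded at 1500 cells/well, incubated overnight at 37 degrees C in 5% CO2, then exposed to library compounds with dopamine controls for 90 minutes at 37 degrees C before luminescent detection.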
# ATXN2 expr inh = reduces ATXN2 reporter expression in HEK-293 cells; HEK-293 ATXN2-luciferase reporter, luminescence, 24 h; Potency, µM (doses to about 57 µM), inactives show top-dose activity change, negative = inhibition, most hits filed as inhibitors; actives 0.72% (n = 360,000); also: potency is read from the fitted curve at half-maximal effect; % is scaled to controls: 0 for no effect and ±100 for the full control effect; nearly all actives have a fitted effect of over 55% in size
#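 ATXN2-luciferase reporter cells (luciferase flanked by upstream and downstream ATXN2 gene portions) were treated 24 h at 37 °C with compounds at up to 57 uM. SteadyGlo luminescence gave expression; GF-AFC fluorescence gave viability.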
# TGFb SMAD3 inh = TGF-b pathway inhibition. AID 588855. HepG2 CAGA-GFP TGF-b/SMAD3 reporter, GFP fluorescence, 18 h; TGF-beta stimulated, 500 pg/mL final. actives 1.2% (n = 410,000). Potency, µM (series often up to 46.1 µM), without a hit: at the highest dose activity, negative = inhibition, most hits filed as inhibitors; also: potency is read from the fitted curve at half-maximal effect; % is scaled to controls: 0 for no effect and ±100 for the full control effect; nearly all actives have a fitted effect of over 65% in size
#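 GFP signal (ex488/em500-530) from TGF-beta-stimulated HEPG2 CAGA-GFP cells, 500 pg/mL final, 18 h at 37 degrees C in DMEM plus 1% FBS, normalized to unstimulated and DMSO-stimulated controls.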
# ATXN viability = cell viability loss in ATXN counter-screen | S2 cells (HEK-293 line with an ATXN2-luciferase reporter) viability, CellTiter-Fluor protease fluorescence, 24 h | actives 0.49% (n = 400,000) | AID 651635 | Potency, µM (highest dose often 56.7 µM), most hits filed as cytotoxic; also: potency is read from the fitted curve at half-maximal effect; nearly all actives have a fitted effect of over 40% in size
# Numbers without * were called inactive; i = inactive; ? = inconclusive; . = not tested or not shown; ! = a repeat was not active; [ ] = another dose, or the depositor's remark. This is a sample that favours compounds with a hit; in the whole collection about 4.8% have one here. Unless noted, calls follow the shape of the dose curve; as a rule, active = well fitted curve in the direction sought with a large enough effect; inconclusive = small, poorly fitted or top-dose-only effect, or another doubt; inactive = no such curve, though single readings can be large; an effect the other way counts as inactive or inconclusive.
SMILES,D3 ag,HepG2 viability,DRD3 antagonist,ATXN2 expr inh,TGFb SMAD3 inh,ATXN viability
Cc1ccc(S(=O)(=O)N(C)C[C@H]2Oc3c(NC(=O)Nc4cccc5ccccc45)cccc3C(=O)N([C@@H](C)CO)C[C@@H]2C)cc1,-11.7,-4.2%,1.4,?,?,?
COc1ccc(CN2CCN(C(=O)Cc3ccccc3)CC2)c(OC)c1,-1.4,4.8%,4.9,-6.0%,-10.0%,i
C[C@@H]1[C@@H]2Cc3ccc(O)cc3[C@@]1(C)CCN2CCc1ccccc1,-22.6,.,.,.,.,i
COc1nc2ccccc2nc1N1CCN(C)CC1,-1.5,4.0%,-83.4*,5.1%,-2.0%,i
Cc1c(C(=O)Nc2cccc(C(F)(F)F)c2)cc(-c2ccccc2)n1CCCN1CCOCC1,.,.,.,-14.0%,.,.
Cc1ccc(C(=O)c2cn(CC(=O)Nc3ccc(C(C)C)cc3)c3nc(C)ccc3c2=O)cc1,-3.1,2.9%,.,-1.8%,8.3%,?
C[C@@H]1CN([C@@H](C)CO)C(=O)c2c(c3ccccc3n2C)-c2ccccc2CO[C@H]1CN(C)C(=O)[C@H](C)c1ccccc1,4.7,-34.8%,1.4,?,?,?
CCOC(=O)c1c(-n2c(C)cc(C=C3C(=O)NC(=S)NC3=O)c2C)sc2c1CCCC2,-5.7,-46.9%,-6.6,20µM*,?,22.4µM*
Cc1ccc(NC(=O)Nc2cc3c(cc2N2CCCCC2)n(C)c(=O)n3C)cc1Cl,-12.0,-9.5%,.,-17.7%,?,i
C[N+](C)(C)CCCCCCCCCC[N+](C)(C)C,13.1,-2.1%,7.9,5.6%,5.6%,i
O=C(c1ccc(Cl)cc1)C1CCCN(Cc2ccc3nonc3c2)C1 (configuration not stated),-12.5,-31.5%,-12.4,.,?,i
CC1CCN(CC#CCOc2ccc(Cl)cc2)CC1,-26.0,-31.1%,-104.8*,-16.7%,?,i
COc1ccc(CNCCc2ccccc2F)c(OC)c1C,-13.2,-31.3%,-7.8,-22.4%,-8.7%,i
CCCCCCN1CCN(c2ccccc2Cl)CC1,2.4,-8.1%,-115.4*,.,-2.7%,i
O=C(CN1CCCC2CCCCC21)c1ccc(I)cc1 (configuration not stated),.,-3.1%,.,.,4.7%,.
O=C(NCC1=C(c2cccc3ccccc23)C[C@@H]2CC[C@H]1N2Cc1ccco1)c1ccncc1,-13.7,-28.2%,-8.9,-9.9%,-15.2%,?
Cc1cc(OC(=O)N(C)C)nc(SCc2c(Cl)cccc2Cl)n1,4.0,8.91µM*,-11.5,.,-26.8%,i
O=C1NC(=O)N(Cc2ccccc2)C(=O)/C1=C/C=C/c1ccco1,2.9,-17.5%,-18.3,?,11.2µM*,20µM*
COc1cccc(C2(O)CCN(Cc3ccncc3)CC2)c1,-14.1,-1.5%,-62.1*,-10.6%,7.5%,i
COc1ccc(C=C(C(=O)O)c2ccc(OC)cc2)cc1,2.1,-3.2%,-9.2,17.3%,-6.1%,?
CCOC(=O)Cn1c(=O)oc2cc(S(=O)(=O)Nc3cc(OC)cc(OC)c3)ccc21,-4.2,-32.4%,.,.,?,.
O=[N+]([O-])c1c(Cl)c(Cl)c(Cl)c(Cl)c1Cl,2.3,-0.8%,-3.6,2.1%,-0.9%,i
CNC1(c2ccccc2Cl)CCCCC1=O (configuration not stated),7.8,-1.3%,4.2,-6.4%,0.8%,i
C[C@H]1CNC(=O)c2c(C(=O)N3CCN(C(=O)OC(C)(C)C)CC3)ncn21,-13.1,-8.0%,-55.2*,?,0.7%,?
CC(C)CCn1c(=O)c(C(=O)Nc2ccccc2S(N)(=O)=O)c(O)c2ccccc21,-3.3,-16.4%,-18.0,-37.0%,20µM*,i
SMILES,D3 ag,HepG2 viability,DRD3 antagonist,ATXN2 expr inh,TGFb SMAD3 inh,ATXN viability
Cc1oc(-c2ccc(Cl)cc2)nc1CN1C(=O)CN=C(c2ccccc2)c2ccccc21,-3.7,-94.3%,.,?,20µM*,?
C[N+]1(C)[C@@H]2CC(OC(=O)[C@H](CO)c3ccccc3)C[C@H]1[C@H]1O[C@@H]12 (some centres not stated),.,.,.,-2.4%,.,.
CN(CCc1ccccc1)Cc1c[nH]c2ccccc12,3.0,11.2µM*,-18.9,.,14.1µM*,?
CCCCc1ccc2[nH]cc(CCN)c2c1,65.1*,-74.9%,-0.7,?,?,i
CCc1ccc(NC(=O)c2ccc3oc(=O)n(Cc4ccccc4)c3c2)cc1,1.4,-21.2%,.,-15.0%,?,?
Cc1cccc(NC(=O)Cn2c(=O)oc3cc(S(=O)(=O)N4CCCCCC4)ccc32)c1,-6.4,-34.3%,.,.,.,.
Cc1cc(N(CCCl)CCCl)ccc1C=NNC(=O)c1cccnc1,-6.3,-32.4%,-18.2,1.78µM*,-7.8%,i
O=[N+]([O-])c1cccc(O)c1,2.6,-1.7%,12.6,1.2%,15.0%,i
COc1ccccc1N1CCN(C(=O)c2cc3c(-c4ccccc4F)nn(C)c3s2)CC1,56.0*,16.0%,.,?,?,.
C=CCN1CCc2cccc3c2[C@H]1Cc1ccc(O)c(O)c1-3,116.3*,-10.9%,-23.7,?,?,?
Cc1ccc(C2CC3CCC(C2)N3Cc2ccccc2F)cc1 (configuration not stated),-9.2,-5.0%,-81.7*,-9.0%,-1.2%,i
CN(C)CCc1c[nH]c2cccc(O)c12,-10.0,.,.,?,.,i
NCCc1cc(O)c(O)cc1O,-9.9,1.8%,-68.2*!,3.1%,-1.3%,?
CC(=O)c1cccc(NC(=O)CCn2c(=O)oc3ccccc32)c1,0.7,-52.1%,9.2,13.4%,2.6%,i
COc1ccc(CCNCc2cccn2C)cc1,-5.4,25.9%,4.7,11.0%,19.0%,i
Nc1c(C(=O)NCc2ccco2)c2nc3ccccc3nc2n1Cc1ccccc1,-2.1,-53.4%,2.6,.,11.2µM*,.
COc1cccc2c1C(=O)c1c(O)c3c(c(O)c1C2=O)C[C@@](O)(C(=O)CO)CC3OC1CC(N2CCOC(OC)C2)C(O)C(C)O1 (some centres not stated),.,.,.,28.2µM*,.,44.7µM*
C[N+](C)(C)CC1CCCc2ccccc2C1=O (configuration not stated),-9.9,-6.6%,-2.4,?,?,?
CCN(CC)Cc1c[nH]c2ccccc12,-2.1,-27.7%,?,20.3%,-1.8%,i
Cn1nc(-c2ccc(C(=O)Nc3ccc(OC(F)(F)F)cc3)cc2)c2ccccc2c1=O,7.2,-19.6%,.,-32.9%,?,?
